Data published in the supplement of paper PMC13380429.

Test system: Vero E6 infected with SARS-CoV-2
Test: inhibition of SARS-CoV-2 cytopathic effect; higher = more antiviral protection, active = above 15
Conditions: 48 h

Measured: inhibition of SARS-CoV-2 cytopathic effect

Cl/C=C\C[N+]12CN3CN(CN(C3)C1)C2 [1-((Z)-3-chloroallyl)-1,3,5,7-tetraazaadamantan-1-ium]
inactive: 1 nM 0% | 8.33 nM 0.47% | 100 nM -0.23% | 833.33 nM 2.67% | 10000 nM 5.36%

O=C(N[C@H]1CN2CCC1CC2)c1cc2cccc(Cl)c2s1
inactive: 1 nM -0.49% | 8.33 nM -1.25% | 100 nM 2.35% | 833.33 nM -1.74% | 10000 nM -7.63%

CC(C)(O)c1ccn2c(-c3ccc(F)c(-c4ccc(F)cc4C#N)c3)cnc2c1F
inactive: 1 nM -0.56% | 8.33 nM 0.82% | 100 nM 0.5% | 833.33 nM -1.01% | 10000 nM -2.58%

C[C@H](Cc1cc2c(c(C(N)=O)c1)N(CCCO)CC2)NCCOc1ccccc1OCC(F)(F)F [silodosin]
inactive: 1 nM 3.7% | 8.33 nM -1.05% | 100 nM 2.16% | 833.33 nM 2.24% | 10000 nM 3.11%

CC(=O)NC[C@H]1CN(c2ccc(-c3ccc(CNCc4cnn[nH]4)cc3)c(F)c2)C(=O)O1 [radezolid]
inactive: 1 nM -1.38% | 8.33 nM 0.58% | 100 nM 2.16% | 833.33 nM -0.64% | 10000 nM 2.43%

O=C(O)c1cc(=O)c2ccccc2[nH]1 [kynurenic-acid]
inactive: 1 nM 3.61% | 8.33 nM 1.12% | 100 nM 2.79% | 833.33 nM 2.98% | 10000 nM 1.89%

CC(=O)NCCCCCC(=O)O [acexamic-acid]
inactive: 1 nM 1.78% | 8.33 nM 1.59% | 100 nM 0.61% | 833.33 nM 0.94% | 10000 nM 0.09%

COc1cccc(N(C)C(=S)Oc2ccc3c(c2)CCCC3)n1 [liranaftate]
inactive: 1 nM -2.95% | 8.33 nM 1.62% | 100 nM 0.18% | 833.33 nM -0.32% | 10000 nM 1.9%

CC(=O)O[C@]1(C(C)=O)CC[C@H]2[C@@H]3C=C(Cl)C4=CC(=O)CC[C@]4(C)[C@H]3CC[C@@]21C [chlormadinone-acetate]
inactive: 1 nM -13.3% | 8.33 nM -12.7% | 100 nM -10.2% | 833.33 nM -13.4% | 10000 nM -13%

C[C@H]1CNCCCN1S(=O)(=O)c1cccc2cncc(F)c12 [ripasudil]
inactive: 1 nM -0.82% | 8.33 nM 0.41% | 100 nM -1.45% | 833.33 nM -1.5% | 10000 nM -5.58%

Oc1cc2c(cc1O)[C@@H]1c3ccc(O)c(O)c3OC[C@]1(O)C2 [hematoxylin]
inactive: 1 nM 1.9% | 8.33 nM 1.95% | 100 nM 0.48% | 833.33 nM 0.52% | 10000 nM 1.62%

O=C(NCC1(N2CCN(c3ccccc3)CC2)CCOCC1)c1cccnc1Sc1ccccc1
inactive: 1 nM -0.72% | 8.33 nM 1.47% | 100 nM 1% | 833.33 nM -2.18% | 10000 nM 0.86%

C[C@]12CC/C(=N\OCCN)C[C@@H]1C(=O)C[C@@H]1[C@@H]2CC[C@]2(C)C(=O)CC[C@@H]12 [istaroxime]
inactive: 1 nM 2.17% | 8.33 nM -1.67% | 100 nM 1.45% | 833.33 nM 3.86% | 10000 nM 6.93%

CCCCCCCCCCOc1cc2c(O)c(C(=O)OCC)cnc2cc1OCC [decoquinate]
inactive: 1 nM -0.9% | 8.33 nM -0.75% | 100 nM -1.59% | 833.33 nM -0.59% | 10000 nM 2.03%

NC(=O)NC(=O)Cc1ccccc1 [phenacemide]
inactive: 1 nM -1.41% | 8.33 nM 0.22% | 100 nM -0.3% | 833.33 nM 0.89% | 10000 nM 0.35%

O=C(OCCN1CCCCC1)c1c[nH]c2ccccc12
inactive: 1 nM 0.38% | 8.33 nM 2.59% | 100 nM 1.63% | 833.33 nM -1.42% | 10000 nM -6.53%

CC(C)n1cnc2c(C(=O)N[C@H]3CN4CCC3CC4)cc(Cl)cc21
inactive: 1 nM -1.27% | 8.33 nM -1.37% | 100 nM -1.13% | 833.33 nM 1.32% | 10000 nM -4.61%

Cc1cc(/C=C/C#N)cc(C)c1Nc1ccnc(Nc2ccc(C#N)cc2)n1 [rilpivirine]
inactive: 1 nM 0.35% | 8.33 nM -3.25% | 100 nM -2.82% | 833.33 nM -1.06% | 10000 nM -6.76%

CCCCCCCCCCCCCCCC[N+](C)(C)Cc1ccccc1 [benzyldimethylhexadecylammonium]
inactive: 1 nM 2.1% | 8.33 nM 0.11% | 100 nM -1.57% | 833.33 nM -0.97% | 10000 nM -13.2%

O=C1COc2nccc(-c3ccccc3F)c2CN1Cc1cc(C(F)(F)F)cc(C(F)(F)F)c1
inactive: 1 nM -0.76% | 8.33 nM -1.69% | 100 nM -0.49% | 833.33 nM -2.79% | 10000 nM -1.55%
